Paper PMC7862700, “An all-to-all approach to the identification of sequence-specific readers for epigenetic DNA modifications on cytosine”

Experiments:
Assay in all cases: DAPPL (digital affinity profiling via proximity ligation, sequencing); 10 mM Tris-HCl pH 7.5, 50 mM NaCl, 1 mM DTT, 4% glycerol, room temperature, 30 min; GST-TFs on glutathione beads, 16-mer random dsDNA library, 0.1% formaldehyde crosslink after washing; high values mean tight binding
FEV = target: T1, FEV (Homo sapiens, UniProt Q99581 1-238); conditions: protein: recombinant; tags: N-terminal GST; dsDNA, one strand shown
T1 sequence: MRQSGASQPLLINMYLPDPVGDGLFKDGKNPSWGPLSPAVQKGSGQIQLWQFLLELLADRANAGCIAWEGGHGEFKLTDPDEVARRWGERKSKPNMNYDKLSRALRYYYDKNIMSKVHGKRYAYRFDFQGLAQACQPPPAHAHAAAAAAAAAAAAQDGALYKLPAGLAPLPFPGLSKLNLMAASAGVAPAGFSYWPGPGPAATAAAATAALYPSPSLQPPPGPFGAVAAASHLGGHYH
Method in brief: (§1)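 Human transcription factors carrying a GST fusion were produced in yeast, bound to glutathione beads, tagged with DNA barcodes and pooled together with a tag-only sample. Each pool was held with 200 nmole of a random double-stranded 16-mer DNA library in Tris/NaCl/DTT/glycerol buffer for 30 min at room temperature, then washed, crosslinked in 0.1% formaldehyde, proximity-ligated with BsaI/T4 ligase (1 h, 37 °C), PCR-amplified and sequenced on an Illumina NextSeq500. Binding signal is the read frequency of each hexamer for a given factor divided by its frequency in the tag-only sample.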

ETV5 = ETV5 (Homo sapiens, UniProt P41161 1-510); conditions: protein: recombinant; tags: N-terminal GST; dsDNA, one strand shown
Sequence of ETV5 (P41161 whole entry): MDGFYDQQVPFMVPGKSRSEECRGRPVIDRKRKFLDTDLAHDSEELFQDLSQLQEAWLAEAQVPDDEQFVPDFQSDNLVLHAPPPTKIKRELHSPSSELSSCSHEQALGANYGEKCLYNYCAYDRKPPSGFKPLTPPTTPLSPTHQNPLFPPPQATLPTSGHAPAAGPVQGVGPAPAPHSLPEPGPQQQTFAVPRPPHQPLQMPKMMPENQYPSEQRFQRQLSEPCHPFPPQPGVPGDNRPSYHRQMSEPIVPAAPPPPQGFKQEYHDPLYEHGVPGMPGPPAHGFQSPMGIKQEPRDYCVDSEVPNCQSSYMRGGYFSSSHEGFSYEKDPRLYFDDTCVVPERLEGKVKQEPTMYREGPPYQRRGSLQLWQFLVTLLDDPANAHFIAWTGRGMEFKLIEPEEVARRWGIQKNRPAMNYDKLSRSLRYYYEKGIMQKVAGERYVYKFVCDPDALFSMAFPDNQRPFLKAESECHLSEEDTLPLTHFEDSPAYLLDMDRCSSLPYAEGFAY
Method in brief: as §1

HSF1 = HSF1 (Homo sapiens, UniProt Q00613 1-529); conditions: protein: recombinant; tags: N-terminal GST; chain copies: 3; dsDNA, one strand shown
Sequence of HSF1 (Q00613 whole entry): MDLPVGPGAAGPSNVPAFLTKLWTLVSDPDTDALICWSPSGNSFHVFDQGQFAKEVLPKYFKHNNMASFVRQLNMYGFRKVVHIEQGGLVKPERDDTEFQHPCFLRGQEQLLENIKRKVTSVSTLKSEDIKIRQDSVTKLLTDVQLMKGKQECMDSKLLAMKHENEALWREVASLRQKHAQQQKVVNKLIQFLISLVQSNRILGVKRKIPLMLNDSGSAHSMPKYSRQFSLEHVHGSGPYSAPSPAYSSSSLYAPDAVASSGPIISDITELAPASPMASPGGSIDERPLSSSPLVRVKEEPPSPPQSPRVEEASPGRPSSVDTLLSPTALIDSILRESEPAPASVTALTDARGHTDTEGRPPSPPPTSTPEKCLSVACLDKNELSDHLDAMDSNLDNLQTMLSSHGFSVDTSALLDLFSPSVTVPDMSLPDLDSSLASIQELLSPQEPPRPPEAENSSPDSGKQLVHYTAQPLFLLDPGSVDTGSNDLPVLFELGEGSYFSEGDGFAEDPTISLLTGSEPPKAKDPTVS
Method in brief: as §1

SPIC = target: T2, SPIC (Homo sapiens, UniProt Q8N5J4 1-248); conditions: protein: recombinant; tags: N-terminal GST; dsDNA, one strand shown
T2 sequence: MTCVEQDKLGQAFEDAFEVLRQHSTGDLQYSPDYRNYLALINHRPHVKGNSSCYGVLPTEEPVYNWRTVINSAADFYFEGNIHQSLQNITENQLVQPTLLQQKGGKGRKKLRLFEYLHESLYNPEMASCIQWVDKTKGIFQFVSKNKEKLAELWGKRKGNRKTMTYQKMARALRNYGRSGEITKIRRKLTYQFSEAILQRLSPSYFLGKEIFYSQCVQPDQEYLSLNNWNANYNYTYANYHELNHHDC
Method in brief: as §1

ELF4 = ELF4 (Homo sapiens, UniProt Q99607 1-663); conditions: protein: recombinant; tags: N-terminal GST; dsDNA, one strand shown
Sequence of ELF4 (Q99607 whole entry): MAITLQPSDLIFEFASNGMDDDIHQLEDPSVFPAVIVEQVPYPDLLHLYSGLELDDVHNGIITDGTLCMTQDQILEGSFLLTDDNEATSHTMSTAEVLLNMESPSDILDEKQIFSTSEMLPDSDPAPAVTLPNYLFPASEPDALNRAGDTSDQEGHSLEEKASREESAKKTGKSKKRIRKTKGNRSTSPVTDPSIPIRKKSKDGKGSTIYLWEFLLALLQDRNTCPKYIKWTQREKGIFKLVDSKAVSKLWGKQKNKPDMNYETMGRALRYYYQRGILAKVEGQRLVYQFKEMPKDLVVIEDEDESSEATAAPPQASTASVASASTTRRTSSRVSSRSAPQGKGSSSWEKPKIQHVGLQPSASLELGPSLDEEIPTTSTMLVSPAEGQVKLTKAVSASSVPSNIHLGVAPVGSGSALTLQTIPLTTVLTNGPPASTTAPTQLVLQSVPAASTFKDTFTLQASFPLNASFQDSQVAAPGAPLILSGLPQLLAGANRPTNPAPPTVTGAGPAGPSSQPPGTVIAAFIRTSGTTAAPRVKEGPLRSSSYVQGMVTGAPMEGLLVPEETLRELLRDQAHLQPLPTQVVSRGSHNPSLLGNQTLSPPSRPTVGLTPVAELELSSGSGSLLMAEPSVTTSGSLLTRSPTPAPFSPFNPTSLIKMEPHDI
Method in brief: as §1

ELK4 = target: T3, ELK4 (Homo sapiens, UniProt P28324-2 1-405); conditions: protein: recombinant; tags: N-terminal GST; dsDNA, one strand shown
T3 sequence: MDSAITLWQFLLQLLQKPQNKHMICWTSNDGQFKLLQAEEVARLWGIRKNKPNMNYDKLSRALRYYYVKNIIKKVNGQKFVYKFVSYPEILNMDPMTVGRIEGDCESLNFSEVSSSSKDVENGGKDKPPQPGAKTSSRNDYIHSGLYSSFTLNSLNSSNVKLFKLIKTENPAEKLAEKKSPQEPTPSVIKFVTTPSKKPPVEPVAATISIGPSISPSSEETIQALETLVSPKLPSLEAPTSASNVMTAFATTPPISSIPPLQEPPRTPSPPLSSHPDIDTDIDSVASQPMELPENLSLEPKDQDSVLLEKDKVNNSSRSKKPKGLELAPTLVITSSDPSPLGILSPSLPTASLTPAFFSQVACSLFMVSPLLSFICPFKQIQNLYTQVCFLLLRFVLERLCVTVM
Method in brief: as §1

ETV2 = target: T4, ETV2 (Homo sapiens, UniProt O00321 1-342); conditions: protein: recombinant; tags: N-terminal GST; dsDNA, one strand shown
T4 sequence: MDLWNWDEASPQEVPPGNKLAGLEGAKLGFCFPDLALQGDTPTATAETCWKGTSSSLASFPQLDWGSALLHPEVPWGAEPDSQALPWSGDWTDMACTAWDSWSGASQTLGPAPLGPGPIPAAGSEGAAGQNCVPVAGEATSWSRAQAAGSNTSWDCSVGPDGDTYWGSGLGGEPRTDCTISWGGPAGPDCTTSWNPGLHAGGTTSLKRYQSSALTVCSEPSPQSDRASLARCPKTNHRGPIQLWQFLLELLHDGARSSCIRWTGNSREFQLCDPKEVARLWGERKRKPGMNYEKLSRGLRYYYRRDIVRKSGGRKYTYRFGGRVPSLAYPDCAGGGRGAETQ
Method in brief: as §1

ELF3 = target: T5, ELF3 (Homo sapiens, UniProt P78545 1-371); conditions: protein: recombinant; tags: N-terminal GST; dsDNA, one strand shown
T5 sequence: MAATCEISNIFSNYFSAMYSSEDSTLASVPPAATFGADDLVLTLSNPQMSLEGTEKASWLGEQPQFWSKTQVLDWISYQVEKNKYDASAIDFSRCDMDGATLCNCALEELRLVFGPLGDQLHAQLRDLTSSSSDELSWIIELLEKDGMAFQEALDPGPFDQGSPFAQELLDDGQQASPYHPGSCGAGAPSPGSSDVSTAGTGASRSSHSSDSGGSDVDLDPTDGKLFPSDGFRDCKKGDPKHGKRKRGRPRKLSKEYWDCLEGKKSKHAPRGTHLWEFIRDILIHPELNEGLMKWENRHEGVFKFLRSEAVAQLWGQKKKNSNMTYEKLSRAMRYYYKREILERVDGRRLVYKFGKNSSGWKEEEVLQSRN
Method in brief: as §1

CRX = CRX (Homo sapiens, UniProt O43186 1-299); conditions: protein: recombinant; tags: N-terminal GST; dsDNA, one strand shown
Sequence of CRX (O43186 whole entry): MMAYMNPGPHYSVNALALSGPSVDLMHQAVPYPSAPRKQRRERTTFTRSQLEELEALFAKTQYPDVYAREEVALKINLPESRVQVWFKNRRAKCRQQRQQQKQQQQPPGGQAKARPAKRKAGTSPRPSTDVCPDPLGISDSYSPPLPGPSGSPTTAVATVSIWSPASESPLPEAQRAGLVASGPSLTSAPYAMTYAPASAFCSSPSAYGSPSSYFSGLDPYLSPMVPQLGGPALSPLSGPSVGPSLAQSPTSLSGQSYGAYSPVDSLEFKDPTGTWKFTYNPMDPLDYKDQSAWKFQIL
Method in brief: as §1

ETV1 = ETV1 (Homo sapiens, UniProt P50549 1-477); conditions: protein: recombinant; tags: N-terminal GST; dsDNA, one strand shown
Sequence of ETV1 (P50549 whole entry): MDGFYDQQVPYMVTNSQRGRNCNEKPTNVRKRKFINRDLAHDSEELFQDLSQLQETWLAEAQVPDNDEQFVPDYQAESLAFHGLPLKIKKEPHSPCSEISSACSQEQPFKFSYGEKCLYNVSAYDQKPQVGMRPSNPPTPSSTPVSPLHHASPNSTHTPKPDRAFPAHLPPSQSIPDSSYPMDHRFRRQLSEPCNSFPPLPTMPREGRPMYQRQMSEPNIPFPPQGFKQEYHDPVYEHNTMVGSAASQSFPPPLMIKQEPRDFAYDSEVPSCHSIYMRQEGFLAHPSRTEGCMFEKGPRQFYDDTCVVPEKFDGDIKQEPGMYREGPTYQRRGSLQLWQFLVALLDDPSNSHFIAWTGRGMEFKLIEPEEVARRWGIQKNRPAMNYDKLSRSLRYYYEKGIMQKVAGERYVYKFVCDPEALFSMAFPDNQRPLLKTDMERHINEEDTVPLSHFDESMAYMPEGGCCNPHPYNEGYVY
Method in brief: as §1

ERF = target: T6, ERF (Homo sapiens, UniProt P50548 1-548); conditions: protein: recombinant; tags: N-terminal GST; dsDNA, one strand shown
T6 sequence: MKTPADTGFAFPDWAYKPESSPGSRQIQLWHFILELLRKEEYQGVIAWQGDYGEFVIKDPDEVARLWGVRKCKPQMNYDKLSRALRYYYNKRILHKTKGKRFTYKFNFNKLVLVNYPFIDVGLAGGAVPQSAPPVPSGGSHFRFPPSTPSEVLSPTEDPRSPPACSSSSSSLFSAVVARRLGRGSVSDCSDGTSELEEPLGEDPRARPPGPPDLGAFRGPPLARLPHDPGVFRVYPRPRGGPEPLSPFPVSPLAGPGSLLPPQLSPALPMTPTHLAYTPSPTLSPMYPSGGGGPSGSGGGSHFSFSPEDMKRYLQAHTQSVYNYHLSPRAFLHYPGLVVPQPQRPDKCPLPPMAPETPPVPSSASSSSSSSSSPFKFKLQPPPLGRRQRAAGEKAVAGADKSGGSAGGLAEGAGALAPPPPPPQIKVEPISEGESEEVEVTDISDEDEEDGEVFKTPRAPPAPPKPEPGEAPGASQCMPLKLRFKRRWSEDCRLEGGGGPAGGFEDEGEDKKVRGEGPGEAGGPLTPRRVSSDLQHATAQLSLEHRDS
Method in brief: as §1

ETV3L = target: T7, ETV3L (Homo sapiens, UniProt Q6ZN32 1-361); conditions: protein: recombinant; tags: N-terminal GST; dsDNA, one strand shown
T7 sequence: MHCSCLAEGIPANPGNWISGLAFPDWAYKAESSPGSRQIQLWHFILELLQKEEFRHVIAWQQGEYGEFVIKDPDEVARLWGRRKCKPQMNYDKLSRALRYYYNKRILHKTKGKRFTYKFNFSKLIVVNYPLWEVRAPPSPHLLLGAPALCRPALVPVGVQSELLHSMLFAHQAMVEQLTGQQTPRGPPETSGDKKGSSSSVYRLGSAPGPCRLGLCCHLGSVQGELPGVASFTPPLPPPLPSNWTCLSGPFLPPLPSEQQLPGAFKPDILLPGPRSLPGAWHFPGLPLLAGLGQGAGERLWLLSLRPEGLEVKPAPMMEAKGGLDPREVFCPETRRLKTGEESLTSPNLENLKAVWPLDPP
Method in brief: as §1

ETS2 = target: T8, ETS2 (Homo sapiens, UniProt P15036 1-469); conditions: protein: recombinant; tags: N-terminal GST; dsDNA, one strand shown
T8 sequence: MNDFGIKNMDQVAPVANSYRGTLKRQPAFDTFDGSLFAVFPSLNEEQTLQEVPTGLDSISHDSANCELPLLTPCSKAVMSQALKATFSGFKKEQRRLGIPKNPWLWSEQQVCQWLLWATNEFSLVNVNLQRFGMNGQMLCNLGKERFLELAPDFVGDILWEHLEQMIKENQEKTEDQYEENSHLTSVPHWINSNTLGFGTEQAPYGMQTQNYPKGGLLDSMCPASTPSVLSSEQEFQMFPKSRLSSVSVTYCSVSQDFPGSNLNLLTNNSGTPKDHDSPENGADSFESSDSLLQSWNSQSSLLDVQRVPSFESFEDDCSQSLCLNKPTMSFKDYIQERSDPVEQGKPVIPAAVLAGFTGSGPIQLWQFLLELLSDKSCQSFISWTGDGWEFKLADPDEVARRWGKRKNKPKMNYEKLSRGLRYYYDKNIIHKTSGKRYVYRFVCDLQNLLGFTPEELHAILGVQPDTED
Method in brief: as §1

SPDEF = target: T9, SPDEF (Homo sapiens, UniProt O95238 1-335); conditions: protein: recombinant; tags: N-terminal GST; dsDNA, one strand shown
T9 sequence: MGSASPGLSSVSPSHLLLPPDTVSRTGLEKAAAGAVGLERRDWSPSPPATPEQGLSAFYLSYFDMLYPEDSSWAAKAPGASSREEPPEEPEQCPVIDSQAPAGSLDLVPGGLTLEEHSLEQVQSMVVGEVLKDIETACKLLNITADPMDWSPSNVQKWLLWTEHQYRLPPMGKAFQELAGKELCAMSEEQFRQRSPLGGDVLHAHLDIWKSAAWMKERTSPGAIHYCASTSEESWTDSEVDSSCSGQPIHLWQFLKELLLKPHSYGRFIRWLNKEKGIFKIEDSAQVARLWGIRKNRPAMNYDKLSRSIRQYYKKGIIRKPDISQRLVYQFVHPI
Method in brief: as §1

ETV7 = target: T10, ETV7 (Homo sapiens, UniProt Q9Y603 1-341); conditions: protein: recombinant; tags: N-terminal GST; dsDNA, one strand shown
T10 sequence: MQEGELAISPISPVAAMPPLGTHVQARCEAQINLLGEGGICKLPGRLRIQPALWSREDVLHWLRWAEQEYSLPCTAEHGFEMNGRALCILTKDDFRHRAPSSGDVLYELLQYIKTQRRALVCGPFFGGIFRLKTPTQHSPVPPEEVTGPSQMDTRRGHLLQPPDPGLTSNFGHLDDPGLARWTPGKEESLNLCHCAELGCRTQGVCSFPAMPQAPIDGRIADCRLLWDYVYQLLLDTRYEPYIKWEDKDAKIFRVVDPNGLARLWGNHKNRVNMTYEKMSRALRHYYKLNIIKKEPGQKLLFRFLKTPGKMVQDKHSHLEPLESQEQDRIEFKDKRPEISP
Method in brief: as §1

ELF5 = target: T11, ELF5 (Homo sapiens, UniProt Q9UKW6-2 1-255); conditions: protein: recombinant; tags: N-terminal GST; dsDNA, one strand shown
T11 sequence: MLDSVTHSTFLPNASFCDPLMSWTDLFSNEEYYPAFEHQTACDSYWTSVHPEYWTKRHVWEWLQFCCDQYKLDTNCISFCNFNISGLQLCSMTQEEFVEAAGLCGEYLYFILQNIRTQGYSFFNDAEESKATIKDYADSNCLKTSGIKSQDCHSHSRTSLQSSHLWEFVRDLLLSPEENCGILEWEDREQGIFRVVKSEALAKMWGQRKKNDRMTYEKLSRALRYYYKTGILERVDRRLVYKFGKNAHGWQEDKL
Method in brief: as §1

ETV3 = target: T12, ETV3 (Homo sapiens, UniProt P41162-2 1-143); conditions: protein: recombinant; tags: N-terminal GST; dsDNA, one strand shown
T12 sequence: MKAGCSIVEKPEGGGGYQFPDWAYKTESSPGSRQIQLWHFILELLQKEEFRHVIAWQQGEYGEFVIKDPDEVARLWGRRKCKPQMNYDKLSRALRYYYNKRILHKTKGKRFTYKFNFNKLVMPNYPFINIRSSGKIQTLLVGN
Method in brief: as §1

ETV6 = ETV6 (Homo sapiens, UniProt P41212 1-452); conditions: protein: recombinant; tags: N-terminal GST; dsDNA, one strand shown
Sequence of ETV6 (P41212 whole entry): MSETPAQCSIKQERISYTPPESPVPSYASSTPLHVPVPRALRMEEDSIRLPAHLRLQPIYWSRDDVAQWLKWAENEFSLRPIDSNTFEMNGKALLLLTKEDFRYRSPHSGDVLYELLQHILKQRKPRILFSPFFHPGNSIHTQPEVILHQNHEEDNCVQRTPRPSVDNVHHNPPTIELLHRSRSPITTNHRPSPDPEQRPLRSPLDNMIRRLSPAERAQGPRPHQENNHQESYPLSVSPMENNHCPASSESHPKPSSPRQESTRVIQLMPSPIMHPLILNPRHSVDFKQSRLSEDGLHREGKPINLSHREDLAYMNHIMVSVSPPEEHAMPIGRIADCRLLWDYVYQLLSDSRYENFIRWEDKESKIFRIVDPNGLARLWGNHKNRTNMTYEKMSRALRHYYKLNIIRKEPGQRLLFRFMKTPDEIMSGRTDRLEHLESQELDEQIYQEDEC
Method in brief: as §1

Sequence: TTCATG
- binding signal (FEV): 1.23 fold enrichment (6-mer frequency, TF over GST control)
- binding signal (ETV5): 1.27 fold enrichment (6-mer frequency, TF over GST control)
- binding signal (HSF1): 1.23 fold enrichment (6-mer frequency, TF over GST control)
- binding signal (SPIC): 1.35 fold enrichment (6-mer frequency, TF over GST control)
- binding signal (ELF4): 1.33 fold enrichment (6-mer frequency, TF over GST control)
- binding signal (ELK4): 1.32 fold enrichment (6-mer frequency, TF over GST control)
- binding signal (ETV2): 1.26 fold enrichment (6-mer frequency, TF over GST control)
- binding signal (ELF3): 1.27 fold enrichment (6-mer frequency, TF over GST control)
- binding signal (CRX): 1.16 fold enrichment (6-mer frequency, TF over GST control)
- binding signal (ETV1): 1.29 fold enrichment (6-mer frequency, TF over GST control)
- binding signal (ERF): 1.22 fold enrichment (6-mer frequency, TF over GST control)
- binding signal (ETV3L): 1.33 fold enrichment (6-mer frequency, TF over GST control)
- binding signal (ETS2): 1.33 fold enrichment (6-mer frequency, TF over GST control)
- binding signal (SPDEF): 1.27 fold enrichment (6-mer frequency, TF over GST control)
- binding signal (ETV7): 1.35 fold enrichment (6-mer frequency, TF over GST control)
- binding signal (ELF5): 1.28 fold enrichment (6-mer frequency, TF over GST control)
- binding signal (ETV3): 1.4 fold enrichment (6-mer frequency, TF over GST control)
- binding signal (ETV6): 1.26 fold enrichment (6-mer frequency, TF over GST control)
